Screening results deposited in PubChem BioAssay by several laboratories.
TPT1 inh: blocks Candida albicans tRNA 2'-phosphotransferase. recombinant caTPT1, FP RNA substrate dephosphorylation. inhibition, % at 5 µM. 0.81% of 300,000 active. AID 1962;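 active means inhibition above the mean of all tested compounds plus 3 SD, set per screening campaign, cut at about 24% in these data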;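 further: plate controls were DMSO alone for no effect and ferristatin control at 100 nM for full effect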
Rpn11 inh: Rpn11 (human) deubiquitinase inhibition; O00487; human 26S proteasome, Ub4-pepOG fluorescence polarization; 20S core pre-blocked with epoxomicin; inhibition, % at 20 µM; 0.59% of 360,000 active;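 active means inhibition at 20 µM, scaled to each plate's controls, above about 33%, limit read from the data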
Myeloid diff MLP: promotes myeloid progenitor differentiation. ER-HoxA9 myeloid progenitors, lysozyme-GFP differentiation, flow cytometry. 1% of 360,000 active. AID 624256. calls only at 10 µM;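 active means normalized GFP-positive differentiation at or above the plate's own cutoff, the solvent-only control mean plus 3 SD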;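 further: cells exposed to compound for four days before flow analysis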
HNF4A DNA FP: change in binding of human HNF4 alpha to DNA | 0.3% of 360,000 active | activity change, % at 10 µM | P41235 | HNF4a-FITC DNA binding, fluorescence polarization, 1 h | AID 1224865; in the data active means activity change above about 30%, passing the limit was not always enough
Target sequence (P41235 whole entry, looked up): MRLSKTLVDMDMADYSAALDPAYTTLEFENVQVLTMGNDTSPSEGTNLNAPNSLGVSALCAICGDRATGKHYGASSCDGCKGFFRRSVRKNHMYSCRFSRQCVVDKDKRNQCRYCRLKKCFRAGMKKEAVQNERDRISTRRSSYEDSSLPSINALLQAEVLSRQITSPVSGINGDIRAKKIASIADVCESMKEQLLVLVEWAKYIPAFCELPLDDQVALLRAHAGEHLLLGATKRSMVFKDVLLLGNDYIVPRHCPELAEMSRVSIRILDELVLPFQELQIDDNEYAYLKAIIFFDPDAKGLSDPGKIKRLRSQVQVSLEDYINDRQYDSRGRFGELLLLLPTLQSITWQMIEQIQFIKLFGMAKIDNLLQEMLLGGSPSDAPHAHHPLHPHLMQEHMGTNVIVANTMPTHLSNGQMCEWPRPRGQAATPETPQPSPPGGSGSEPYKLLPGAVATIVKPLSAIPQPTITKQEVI
Rpn11 confirm: confirmation of human proteasome Rpn11 inhibitors; shares compounds with Rpn11 inh; purified human 26S proteasome, Ub4-pepOG fluorescence polarization; proteasome pretreated with epoxomicin; inhibition, % at 20 µM; 29% of 1,900 active; AID 602318
MMP-2 counter: counter-screen for RPN11 inhibitors: inhibition of human MMP-2; shares compounds with Rpn11 inh; AID 602330; recombinant MMP-2, FRET peptide cleavage fluorescence; inhibition, % at 20 µM; 4% of 1,900 active;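 further: human MMP-2 activated beforehand with APMA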
Thrombin inh: thrombin (bovine) inhibition counter-screen. shares compounds with Rpn11 inh. bovine thrombin cleavage of Ub4-pepOG, fluorescence polarization. inhibition, % at 20 µM. 13% of 1,900 active. AID 602333;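 active means mean inhibition at least 40% at 20 µM, or signal 3 deviations below plate average, so some actives read negative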;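 further: plate controls were thrombin with DMSO for no effect and buffer wells lacking thrombin for full effect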
Myeloid diff CP1: myeloid differentiation induction; AID 651706; ER-HoxA9 myeloid progenitors, GFP/Mac1 double-positive flow; 2% of 2,300 active; shares compounds with Myeloid diff MLP; calls only;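 active means share of green or green-and-red cells above 9 and 9% in run 1 or 4 and 3% in run 2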
GFP autofluor: counter-screen for myeloid differentiation promoters: compound fluorescence; shares compounds with Myeloid diff MLP; ER-HoxA9 myeloid progenitors, no estrogen, GFP autofluorescence flow cytometry; vehicle wells 0%, positive control 100%; fluorescence response, % (test concentration not listed); 7.4% of 2,300 active; AID 651707;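 active means over 5% cells positive for green fluorescent reporter, or over 2% positive for both it and APC stain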;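 further: range taken on the double positive population between DMSO and positive control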
HNF4A confirm: change in binding of human HNF4 alpha to DNA, retest; 99% of 210 active; activity change, % at 12.5 µM; HNF4A-FITC DNA binding, fluorescence polarization, 1 h; shares compounds with HNF4A DNA FP; call rule not given here
* marks the source's active call; other numbers are inactive results. A selection: hits, their analogues and other compounds. The true share with any hit is near 2.1%. Unless noted, no stated cut-off is given here; in the data, active means inhibition above about 40%; inactive means the rest.

For C#CCNc1c2c(nc3nnnn13)CCCC2 the results were TPT1 inh -2, Rpn11 inh -7, Myeloid diff MLP inactive and HNF4A DNA FP -1.
CCOc1cc(CNc2ccc(Br)cc2)cc(Br)c1OCC(=O)NC(C)(C)C was read as TPT1 inh 2, Rpn11 inh 4, HNF4A DNA FP -6, Myeloid diff CP1 inactive and GFP autofluor 0.
Cc1cc(C)cc(C(=O)/C=C2\NC(=O)CS2)c1 was read as TPT1 inh 3, Rpn11 inh 2, Myeloid diff MLP inactive, HNF4A DNA FP -2, Myeloid diff CP1 inactive and GFP autofluor 0.
For CCS(=O)(=O)N1N=C(c2ccccc2)CC1c1ccc2nccnc2c1 (stereo not given) the results were TPT1 inh 0, Rpn11 inh -1, Myeloid diff MLP inactive, HNF4A DNA FP 53* and HNF4A confirm 75*.
Screening CCOc1ccc(CNC(=O)C2CCN(c3nnc(C)c4c(C)n(-c5ccc(C)cc5)nc34)CC2)cc1 returned TPT1 inh 14, Myeloid diff MLP inactive, HNF4A DNA FP 45* and HNF4A confirm 50*.
`CN1CCN(c2ccccc2NC(=O)c2ccc(-c3ccc(Cl)c(Cl)c3)o2)CC1` gave TPT1 inh -4, Rpn11 inh 8, Myeloid diff MLP inactive and HNF4A DNA FP -3.
`COc1ccc2sc3c(=O)[nH]c4ccccc4c3c2c1` gave TPT1 inh -5, Rpn11 inh 4, Myeloid diff MLP active, HNF4A DNA FP 1, Myeloid diff CP1 inactive and GFP autofluor 0.
Screening O=C(Cc1ccccc1)NN=Cc1ccccc1 returned Rpn11 inh -6, Myeloid diff MLP inactive and HNF4A DNA FP 3.
For CN(C)c1ccc(C=Cc2nccc3ccccc23)cc1 the results were Rpn11 inh -200, Myeloid diff MLP inconclusive and HNF4A DNA FP -54.
For CCCCn1c(-c2ccco2)n[nH]c1=S the results were TPT1 inh -1, Rpn11 inh 0, Myeloid diff MLP inactive and HNF4A DNA FP -2.
Cc1ccc(C(C(=O)NC2CCCCC2)N(Cc2ccco2)C(=O)C2COc3ccccc3O2)o1 (stereo not given) was read as TPT1 inh -1, Rpn11 inh 3, Myeloid diff MLP inactive and HNF4A DNA FP -2.
CCN(CC)c1ccc(/C=N/NC(=O)Cc2cccs2)cc1 was read as TPT1 inh -1, Rpn11 inh -1, Myeloid diff MLP inactive and HNF4A DNA FP 2.
Screening O=C(CCc1nc2ccccc2c(=O)[nH]1)N1CCCc2ccccc21 returned TPT1 inh 7, Rpn11 inh 9, Myeloid diff MLP active, HNF4A DNA FP 2, Myeloid diff CP1 inactive and GFP autofluor 2.
Screening Cc1ccc(C(=O)N2CCC(C)CC2)cc1NC1=NC2CS(=O)(=O)CC2S1 (stereo not given) returned TPT1 inh 1, Rpn11 inh -7, Myeloid diff MLP inactive and HNF4A DNA FP -1.
CCOC(=O)Cc1csc(NC(=O)c2ccc3ncsc3c2)n1 was read as TPT1 inh 5, Rpn11 inh 9, Myeloid diff MLP inactive and HNF4A DNA FP 1.
For O=C1NC(=O)C2(CCCC2C(=O)O)N1 (stereo not given) the results were Rpn11 inh -6, Myeloid diff MLP inactive and HNF4A DNA FP -2.
For O=C(Nc1cccc(Cl)c1)c1csc(COCCO)n1 the results were Rpn11 inh 4, Myeloid diff MLP inactive and HNF4A DNA FP -1.
Screening C[C@H](CO)N1C[C@H](C)[C@@H](CN(C)S(=O)(=O)c2ccc(F)cc2)Oc2ccc(NC(=O)C3CCCCC3)cc2C1=O returned Rpn11 inh 2, Myeloid diff MLP inactive, HNF4A DNA FP 1, Myeloid diff CP1 inactive and GFP autofluor 0.
Screening O=c1c(Cl)c(N/N=C/c2ccc(Cl)cc2)cnn1-c1ccccc1 returned TPT1 inh -1, Rpn11 inh 115*, Myeloid diff MLP inactive, HNF4A DNA FP 39*, Rpn11 confirm 17, MMP-2 counter -15, Thrombin inh 2 and HNF4A confirm 45*.
`Cc1ccc(O)c(/C=N/NC(=O)c2[nH]ncc2Br)c1` gave TPT1 inh -1, Rpn11 inh -6, Myeloid diff MLP inactive and HNF4A DNA FP -1.
Screening Cc1cccc(NC(=O)c2cc3c(=O)n4ccccc4nc3s2)c1 returned TPT1 inh -1, Rpn11 inh 95*, Myeloid diff MLP inactive, HNF4A DNA FP 45*, Rpn11 confirm 7, MMP-2 counter -84, Thrombin inh -21 and HNF4A confirm 55*.
For CCN1CCN(CCCNC(=O)c2ccc(CS(=O)c3ccc(Br)cc3)o2)CC1 (stereo not given) the results were TPT1 inh -1, Rpn11 inh -2, Myeloid diff MLP inactive and HNF4A DNA FP -4.
For CN1C(=O)/C(=C/C=C2\SCCN2C)N(C)C1=S the results were Myeloid diff MLP inactive, HNF4A DNA FP 119* and HNF4A confirm 143*.
COc1cccc(NC(=O)Nc2cccnc2)c1 was read as TPT1 inh -4, Rpn11 inh -4, Myeloid diff MLP inactive and HNF4A DNA FP -2.
`COc1ccc2ccc(O)c(CN(C)CC(=O)Nc3ccccc3C(F)(F)F)c2c1` gave TPT1 inh 1, Rpn11 inh 3, Myeloid diff MLP inactive and HNF4A DNA FP 0.
For CN(C(=O)COC(=O)C1=COCCO1)c1c(N)n(Cc2ccccc2)c(=O)[nH]c1=O the results were TPT1 inh 0, Rpn11 inh 0, Myeloid diff MLP inactive and HNF4A DNA FP 3.
`N#CCC(=O)Nc1ccc(C(=O)NCCC(c2ccccc2)c2ccccc2)cc1` gave TPT1 inh 1, Rpn11 inh 11, Myeloid diff MLP active, HNF4A DNA FP 3, Myeloid diff CP1 inactive and GFP autofluor 0.
